Among all 330,000 compounds or so, about 1,900 (0.58%) were called active. Inconclusive results (about 4%) are left out. No stated cut-off is given here; in the data, inconclusive means inhibition above about 70% without an active follow-up result; inactive means below that. Not all results are given here. Results with a measured potency or affinity are listed apart.
assay: M. tuberculosis growth inhibition, HTS (AID 449762);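 further: bacterial growth assessed after seven days of incubation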; conditions: M. tuberculosis H37Rv growth inhibition, 7H9 media; at 25 µM; stronger effect = higher value

| Structure (SMILES) | inhibition |
| --- | --- |
| Cc1cc(C(=O)NNc2c(Cl)cccc2Cl)n(C(C)(C)C)n1 | -6.53% (inactive) |
| COc1cccc(NC(=O)C2CCN(C(=O)[C@@H]3Cc4ccccc4CN3C(=O)OC(C)(C)C)CC2)c1 | 2.76% (inactive) |
| Cc1cccc(/C=N/n2c(COc3ccccc3)n[nH]c2=S)c1 | 9.89% (inactive) |
| COc1cccc(/C=N/n2c(COc3ccccc3)n[nH]c2=S)c1 | 0.11% (inactive) |
| Cc1ccsc1/C=N/NC(=O)Cc1ccc([N+](=O)[O-])cc1 | 0.13% (inactive) |
| COC(=O)C1=C(c2ccc(F)cc2OCc2ccccc2)C[C@@H]2CC[C@H]1N2C(=O)NCc1ccc(C)cc1 | 11.4% (inactive) |
| Cc1nnc(SCC(=O)NC2CCCCC2)[nH]c1=O | -4.1% (inactive) |
| Cc1cc(=O)[nH]c(SCC(=O)NC2CCCCCC2)n1 | 1.87% (inactive) |
| COc1cc(C(=O)NNC(=O)c2cc(C)[nH]n2)cc(OC)c1OC | -0.74% (inactive) |
| COc1ccc(NC(=O)CN(C)C(=O)COc2ccccc2Cc2ccccc2)cc1 | 10.9% (inactive) |
| COC(=O)CCCC1=CC2=CC(=O)C(C)(OC(=O)c3cccs3)C(=O)C2=CN1Cc1ccccc1 (stereo not drawn) | -3.58% (inactive) |
| Cc1[nH]c2ccccc2c1C(=O)C(=O)N1CCN(c2cccc(Cl)c2)CC1 | 13.6% (inactive) |
| CCSc1ncnc2c1sc1nc3c(cc12)COC(C)(C)C3 | 3.08% (inactive) |
| CC1(C)Cc2nc3sc4c(SCC(=O)O)ncnc4c3cc2CO1 | 0.43% (inactive) |
| Cc1ccc(C)c(NC(=O)CN(C)C(=O)c2cccc(S(=O)(=O)N3CCN(Cc4ccccc4)CC3)c2)c1 | 4.09% (inactive) |
| OCCCn1c(CCNc2nc(-c3ccc(Cl)cc3)cs2)nc2cc(C(F)(F)F)ccc21 | 29.6% (inactive) |
| CN1CCN(/N=C/c2ccc(-c3ccccc3)cc2)CC1 | 4.56% (inactive) |
| CN1CCN(/N=C/c2cccc(Cl)c2Cl)CC1 | 4.06% (inactive) |
| COC(=O)c1ccc(CS(=O)(=O)c2ccc(C)cc2)o1 | 2.36% (inactive) |
| Cc1ccc(NC(=O)CC2OC(=O)c3ccccc32)cc1S(=O)(=O)N1CCCCCC1 (stereo not drawn) | -3.23% (inactive) |

| Structure (SMILES) | inhibition |
| --- | --- |
| Cc1nn(CCc2nn[nH]n2)c2nc(-c3ccccc3)cc(C(F)(F)F)c12 | 3.42% (inactive) |
| Cc1nn(CCc2nn[nH]n2)c2nc(-c3ccc(C4CCCCC4)cc3)cc(C(F)(F)F)c12 | 21.8% (inactive) |
| CC(C)(C)c1ccc(C(=O)N2CCC(=O)N(C(COCc3ccccc3)Cc3ccccc3)CC2)cc1 (stereo not drawn) | -7.28% (inactive) |
| C=CCNc1oc(-c2ccc(OCC)cc2)nc1C#N | 0.33% (inactive) |
| Cc1ccc(S(=O)(=O)N2CCN(Cc3nc4ccccc4n3C)CC2)cc1 | -10.2% (inactive) |
| CC(OC(=O)c1nc(Cl)ccc1Cl)C(=O)Nc1ccc2c(c1)OCCO2 (stereo not drawn) | 23.5% (inactive) |
| Cc1ccc(OCCCCNC2CCCCC2)c(C)c1 | 0.93% (inactive) |
| Cc1ccc(OCCCCN2CCCCC2)c(C)c1 | 0.08% (inactive) |
| O=C(COC(=O)C1=Cc2ccccc2OC1)NCc1ccccc1 | -0.53% (inactive) |
| Cc1ccc2c(c1)N(CC(=O)OC(CC(C)C)C(=O)NC1CCCC1)C(=O)CO2 (stereo not drawn) | 0.6% (inactive) |
| Cc1nc(-c2ccccc2)sc1C1(C)CC(c2ccc(OC(F)(F)F)cc2)=NO1 (stereo not drawn) | 1.65% (inactive) |
| Cc1nc(NC(=O)c2ccccc2)sc1C1(C)CC(c2ccccc2F)=NO1 (stereo not drawn) | -0.28% (inactive) |
| CN1C(=O)C(O)(CC(=O)c2cccnc2)c2ccccc21 (stereo not drawn) | -2.52% (inactive) |
| CCC1CN(C(=O)N2CCC(C(=O)NCc3ccc(C)o3)CC2)c2cc(C)ccc2O1 (stereo not drawn) | -5.76% (inactive) |
| Cc1ccnc(N/C=C(/NC(=O)c2ccccc2)C(=O)NN)n1 | 2.37% (inactive) |
| COc1ccc(-n2c(C)cc(C(=O)COC(=O)Cn3cnc4ccccc43)c2C)cc1 | 5.9% (inactive) |
| COc1ccc(C(=O)OCC2CC(c3ccccc3)=NO2)cc1OC (stereo not drawn) | 2.23% (inactive) |
| COc1ccccc1C1=NOC(COC(=O)c2ccc(Br)cc2)C1 (stereo not drawn) | 66.3% (inactive) |
| COC(C[C@H]1O[C@H]1C(=O)[C@@H](C)OCc1ccccc1)OC | -3.98% (inactive) |
| Cc1ccc(NC(=O)/C(C#N)=N/Nc2ccc(C(=O)O)cc2)c(C)c1 | -9.1% (inactive) |

| Structure (SMILES) | inhibition |
| --- | --- |
| CCOC(=O)C1CCN(Cc2coc3c(Cl)cc(Cl)cc3c2=O)CC1 | 10.8% (inactive) |
| COc1ccc(F)cc1S(=O)(=O)NCc1ccccc1 | -3.97% (inactive) |
| CCN(c1ccc(OC)cc1)S(=O)(=O)c1ccc2c(c1)CCN2C(=O)CCC(=O)O | -2.77% (inactive) |
| CCOC(=O)N1CCC(=C2c3ccc(Cl)cc3CCc3cccnc32)CC1 | 2.73% (inactive) |
| c1ccc2c(c1)CCc1ccccc1C2=C1CCNCC1 | -0.99% (inactive) |
| CC(C)(C)NC(=O)C(c1ccco1)N(C(=O)Cn1nnc(-c2ccc(F)cc2)n1)c1cccc(F)c1 (stereo not drawn) | 5.34% (inactive) |
| Cc1cc(N2CCN(Cc3nc(-c4ccc(Cl)cc4)oc3C)CC2)cc(C)n1 | 15.9% (inactive) |
| Cc1cc(N2CCN(Cc3nc(-c4ccc(F)cc4)oc3C)CC2)cc(C)n1 | 9.44% (inactive) |
| O=c1cnnc(SCCc2ccccc2)[nH]1 | -11.7% (inactive) |
| COc1ccc(-c2nnc3ccc(SC)nn23)cc1 | 12.5% (inactive) |
| O=C(O)Cn1ccc2ccccc21 | -3.21% (inactive) |
| CC(C)Cn1c(CN2CCN(C)C(CCO)C2)nc2ccccc21 (stereo not drawn) | -7.61% (inactive) |
| CC(=O)Oc1ccc2oc(=O)c3c(c2c1)CCCN3C(=O)CN1CCN(c2ncccn2)CC1 | -4.05% (inactive) |
| O=C(CN1CCN(c2ncccn2)CC1)N1CCCc2c1c(=O)oc1ccc(O)cc21 | 6.59% (inactive) |
| O=C(NCCNC(=O)c1ccc(Cl)cc1Cl)c1ccccn1 | 0.45% (inactive) |
| CCCc1cc(=O)[nH]c(SCC(=O)N2c3ccccc3NC(=O)C2(C)C)n1 | 3.32% (inactive) |
| CC1=C(C(=O)N2CCOCC2)C(c2cc(C)cs2)NC(=O)N1 (stereo not drawn) | 2.64% (inactive) |
| Cc1ccc(F)cc1NC(=O)COC(=O)c1ccc2ncsc2c1 | -5.07% (inactive) |

Reference: PubChem BioAssay AID449762 (Southern Research Specialized Biocontainment Screening …, 2010)
